Test results published in PubChem BioAssay AID1159580 (chemical genetic matrix, 2015).
Values joined by “and” are separate entries in the source; they are usually repeats but may differ in a detail not shown here. Identical values can stand only once. Hit rate of the full screen: of about 5,500 compounds, about 2,000 (36%) were called active. Not shown: some 18% with an inconclusive outcome. Cut-off read from the data, not from the text of the source: active = normalized growth mostly below about 0.91 (no sharp cut-off); inconclusive = no clear call, values can overlap the other calls; inactive = mostly above about 0.92. The list shows a part of the results.

Assay: chemical genetic growth profiling, strain panel (AID 1159580);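 note: tested at 20 µM; growth read once vehicle control cultures reached saturation at 30 °C; 1 = growth at the plate median or of vehicle wells; lower values mean less growth of the strain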
Details: S. cerevisiae deletion strains, growth OD

Measured: normalized growth

CC[C@H]1OC(=O)[C@H](C)[C@@H](O[C@H]2C[C@@](C)(OC)[C@@H](O)[C@H](C)O2)[C@H](C)[C@@H](O[C@@H]2O[C@H](C)C[C@H](N(C)C)[C@H]2O)[C@](C)(O)C[C@@H](C)/C(=N/OCOCCOC)[C@H](C)[C@@H](O)[C@]1(C)O
inactive: locus YAL021C, strain ccr4, stronger effect = lower value 1.03 | locus YAL026C, strain drs2, stronger effect = lower value 1.02 | locus YAL030W, strain snc1, stronger effect = lower value 0.998 | locus YBL061C, strain skt5, stronger effect = lower value 1.01 | locus YBR009C, strain hhf1, stronger effect = lower value 0.998 | locus YBR021W, strain FUR4, stronger effect = lower value 1.02 | locus YBR023C, strain chs3, stronger effect = lower value 1.01 | locus YBR171W, strain sec66, stronger effect = lower value 1.03 | locus YBR229C, strain ROT2, stronger effect = lower value 1.01 | locus YBR231C, strain swc5, stronger effect = lower value 1.01 | locus YBR279W, strain paf1, stronger effect = lower value 1 | locus YCL011C, strain gbp2, stronger effect = lower value 1.01 | locus YCL016C, strain dcc1, stronger effect = lower value 1 | locus YCL029C, strain bik1, stronger effect = lower value 0.988 | locus YCL069W, strain vba3, stronger effect = lower value 1.02 | locus YCR088W, strain abp1, stronger effect = lower value 1.01 | locus YDL005C, strain med2, stronger effect = lower value 1.01 | locus YDL035C, strain GPR1, stronger effect = lower value 1.01 | locus YDL040C, strain nat1, stronger effect = lower value 1.01 | locus YDL074C, strain BRE1, stronger effect = lower value 0.975 | locus YDL101C, strain DUN1, stronger effect = lower value 0.991 | locus YDL134C, strain PPH21, stronger effect = lower value 1.01 | locus YDL185W, strain tfp1, stronger effect = lower value 1 | locus YDL192W, strain arf1, stronger effect = lower value 1.01 | locus YDR001C, strain nth1, stronger effect = lower value 1.01 | locus YDR069C, strain doa4, stronger effect = lower value 1.03 | locus YDR101C, strain arx1, stronger effect = lower value 0.994 | locus YDR137W, strain rgp1, stronger effect = lower value 0.969 | locus YDR159W, strain sac3, stronger effect = lower value 0.996 | locus YDR162C, strain NBP2, stronger effect = lower value 1.01 | locus YDR195W, strain ref2 0.994 | locus YDR297W, strain sur2, stronger effect = lower value 1.02 | locus YDR318W, strain mcm21, stronger effect = lower value 0.995 | locus YDR334W, strain swr1, stronger effect = lower value 1.01 | locus YDR335W, strain msn5, stronger effect = lower value 1.01 | locus YDR388W, stronger effect = lower value 0.999 | locus YDR392W, strain spt3, stronger effect = lower value 0.949 | locus YDR502C, strain sam2, stronger effect = lower value 1.01 | locus YEL003W, strain gim4, stronger effect = lower value 1.02 | locus YEL037C, strain rad23, stronger effect = lower value 1.02 | locus YEL061C, strain CIN8 (second series), stronger effect = lower value 1 | locus YEL061C, strain CIN8, stronger effect = lower value 1 | locus YER015W, strain faa2, stronger effect = lower value 1.01 | locus YER016W, strain bim1, stronger effect = lower value 0.995 | locus YER110C, stronger effect = lower value 1 | locus YER111C, strain swi4, stronger effect = lower value 1.01 | locus YER155C, strain BEM2 (second series), stronger effect = lower value 0.897 | locus YER155C, strain BEM2, stronger effect = lower value 1 | locus YER167W, strain BCK2, stronger effect = lower value 1 | locus YFR010W, strain ubp6, stronger effect = lower value 1.02 | locus YGL078C, strain dbp3, stronger effect = lower value 1 | locus YGL086W, strain mad1, stronger effect = lower value 1 | locus YGL167C, strain pmr1, stronger effect = lower value 1 | locus YGL173C, strain kem1, stronger effect = lower value 1.02 | locus YGL227W, strain vid30, stronger effect = lower value 1.03 | locus YGL240W, strain doc1, stronger effect = lower value 1.02 | locus YGL248W, strain PDE1, stronger effect = lower value 0.993 | locus YGL253W, strain hxk2, stronger effect = lower value 1.01 | locus YGR135W, strain pre9, stronger effect = lower value 1.04 | locus YGR229C, strain SMI1, stronger effect = lower value 1.01 | locus YHR013C, strain ard1, stronger effect = lower value 0.983 | locus YHR027C, strain rpn1, stronger effect = lower value 0.999 | locus YHR030C, strain SLT2, stronger effect = lower value 1.01 and 0.997 | locus YHR079C, strain IRE1 (second series), stronger effect = lower value 0.98 | locus YHR079C, strain IRE1, stronger effect = lower value 0.985 | locus YHR094C, strain hxt1, stronger effect = lower value 0.987 | locus YHR129C, strain ARP1, stronger effect = lower value 1.01 | locus YHR142W, strain chs7, stronger effect = lower value 1.02 | locus YHR200W, strain rpn10, stronger effect = lower value 1.01 | locus YIL066C, strain RNR3, stronger effect = lower value 0.983 | locus YIL073C, strain SPO22, stronger effect = lower value 1.07 | locus YIL125W, strain kgd1, stronger effect = lower value 1 | locus YIR030C, strain dcg1, stronger effect = lower value 0.997 | locus YJL092W, strain hpr5, stronger effect = lower value 1.01 | locus YJL095W, strain BCK1 (second series), stronger effect = lower value 1.01 | locus YJL095W, strain BCK1, stronger effect = lower value 0.97 and 0.99 | locus YJL115W, strain asf1, stronger effect = lower value 1.04 | locus YJL129C, strain trk1, stronger effect = lower value 1.02 | locus YJL134W, strain LCB3, stronger effect = lower value 1 | locus YJL154C, strain vps35, stronger effect = lower value 1.01 | locus YJL164C, strain tpk1, stronger effect = lower value 1.01 | locus YJL166W, strain qcr8, stronger effect = lower value 1.01 | locus YJL168C, strain set2, stronger effect = lower value 0.992 | locus YJL187C, strain SWE1 (second series), stronger effect = lower value 0.97 | locus YJL187C, strain SWE1, stronger effect = lower value 1.02 | locus YJR043C, strain POL32, stronger effect = lower value 1.01 | locus YJR066W, strain TOR1, stronger effect = lower value 0.977
